Hits are enriched below; roughly 10% of the tested compounds scored in any of these assays.
FLuc inh – Firefly luciferase inhibition profiling of diverse chemical library using quantitative high-throughput screening | Luciferin 4-monooxygenase (Photinus pyralis), P08659 | purified P. pyralis luciferase, luminescence, biochemical | Potency, µM (doses to about 115 µM), usual class: inhibitors | 76,000 tested, 2.5% active; note: nearly all actives have a fitted effect of over 65% in size
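Luminescence read by CCD imaging after purified firefly luciferase (10nM final) was added to substrate buffer holding 10uM D-luciferin and 10uM ATP, pH 7.5, pre-dosed with compound.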
hNpr1 antagonist – Natriuretic polypeptide receptor (hNpr1) antagonism - Primary qHTS; Atrial natriuretic peptide receptor 1 (Homo sapiens), P16066; HEK293 hNpr1 GloSensor cGMP, ANP-stimulated luminescence; Potency, µM (doses to about 46.3 µM), hits mostly inhibitors; 76,000 tested, 1.6% active; AID 1347048, 2019; calls by dose curve; note: nearly all actives have a fitted effect of over 60% in size
Target sequence (P16066 whole entry, looked up): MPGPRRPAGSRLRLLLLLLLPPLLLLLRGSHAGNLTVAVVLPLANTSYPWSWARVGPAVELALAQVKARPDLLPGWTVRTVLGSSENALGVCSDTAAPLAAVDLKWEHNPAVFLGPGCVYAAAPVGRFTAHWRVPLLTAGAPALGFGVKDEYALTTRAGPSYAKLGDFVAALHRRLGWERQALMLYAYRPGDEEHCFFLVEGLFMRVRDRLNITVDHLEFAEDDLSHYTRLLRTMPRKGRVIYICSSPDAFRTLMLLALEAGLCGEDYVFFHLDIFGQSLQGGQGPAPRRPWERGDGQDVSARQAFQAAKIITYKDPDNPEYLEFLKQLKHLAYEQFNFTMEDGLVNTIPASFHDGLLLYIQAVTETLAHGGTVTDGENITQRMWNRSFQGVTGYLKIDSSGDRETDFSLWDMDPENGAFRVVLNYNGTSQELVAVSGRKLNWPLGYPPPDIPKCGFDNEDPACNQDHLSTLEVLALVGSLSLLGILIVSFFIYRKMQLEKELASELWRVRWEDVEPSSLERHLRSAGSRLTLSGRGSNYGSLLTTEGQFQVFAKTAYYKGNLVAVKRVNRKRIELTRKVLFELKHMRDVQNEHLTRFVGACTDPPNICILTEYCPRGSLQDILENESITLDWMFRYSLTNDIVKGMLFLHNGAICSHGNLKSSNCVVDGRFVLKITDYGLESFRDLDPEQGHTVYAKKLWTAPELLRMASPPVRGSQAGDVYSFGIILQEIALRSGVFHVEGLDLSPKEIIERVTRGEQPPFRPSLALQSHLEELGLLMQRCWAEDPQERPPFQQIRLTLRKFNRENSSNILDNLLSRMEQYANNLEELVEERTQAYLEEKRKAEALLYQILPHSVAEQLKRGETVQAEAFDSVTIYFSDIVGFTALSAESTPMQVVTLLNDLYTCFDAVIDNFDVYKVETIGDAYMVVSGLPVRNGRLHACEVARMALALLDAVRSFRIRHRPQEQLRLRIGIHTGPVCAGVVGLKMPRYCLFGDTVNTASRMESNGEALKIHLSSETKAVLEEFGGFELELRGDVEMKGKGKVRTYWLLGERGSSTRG
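Compound pre-incubated 30 min at room temperature on GloSensor-loaded HEK293 cells stably carrying hNpr1 and the pGS-40F cGMP biosensor. Stimulation uses hNppA at 0.1 nM final; luminescence is taken at baseline and 20 min post-agonist.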
GPT2 inh – Primary qHTS assay for inhibitors of Glutamate pyruvate transaminase 2 (GPT2). Potency, µM (series often up to 57.7 µM), most hits filed as inhibitors. 100,000 tested, 0.25% active. AID 1671188, 2021. Recombinant GPT2, coupled pyruvate oxidase/HRP Amplex Red fluorescence; note: nearly all actives have a fitted effect of over 60% in size
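Inhibition is scored from Amplex Red fluorescence generated when pyruvate oxidase and HRP act on pyruvate released by GPT2. Reactions contain 10ng/uL enzyme, 250uM a-KG and 2mM L-alanine and run 30 min at room temperature.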
3T3 cytotox – Cytotoxic Profiling in NIH 3T3 Cell Line of Diverse Libraries Using Quantitative High-Throughput Screening. NIH 3T3 viability, CellTiter-Glo ATP luminescence, 48-72 h. Potency, µM (top dose mostly 96.7 µM), actives largely listed as inhibitors. 94,000 tested, 4.3% active. AID 1345082, 2018; note: nearly all actives have a fitted effect of over 55% in size
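Cells were seeded at 400 per well, treated with pin-transferred compound, and kept 48 or 72 hr at 37 °C before CellTiter-Glo addition and luminescence imaging of cellular ATP.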
HEK cytotox – Cytotoxic Profiling in HEK 293 Cell Line of Diverse Libraries Using Quantitative High-Throughput Screening | HEK 293 viability, ATP luminescence (CellTiter-Glo), 48-72 h | Potency, µM (highest dose often 115 µM), hits mostly inhibitors | 94,000 tested, 6.6% active | AID 1345083, 2018; note: nearly all actives have a fitted effect of over 60% in size
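HEK 293 seeded at 250 cells/well receive compound via pintool. After 48 or 72 hr at 37 degree Celsius, 5% CO2 and 95% humidity, CellTiter-Glo is dispensed and luminescence read following 10 min at room temperature.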
NPR1 antag cnf – Natriuretic polypeptide receptor (hNpr1) antagonism - Confirmation; shares compounds with hNpr1 antagonist; HEK293 hNpr1 cGMP GloSensor luminescence, ANP-stimulated; Potency, µM (top dose mostly 57.6 µM), hits mostly inhibitors; 1,400 tested, 76% active; AID 1347044, 2019; calls by dose curve; note: nearly all actives have a fitted effect of over 70% in size
Npr2 selectivity – Natriuretic polypeptide receptor (hNpr2) antagonism - Subtype selectivity assay; shares compounds with hNpr1 antagonist; HEK293 hNpr2 GloSensor cGMP luminescence, CNP-stimulated; Potency, µM (top dose mostly 57.6 µM), most hits filed as inhibitors; 1,400 tested, 67% active; AID 1347046, 2019; calls by dose curve; note: nearly all actives have a fitted effect of over 70% in size
FLuc inh counter – Natriuretic polypeptide receptor (hNpr1) antagonism - Confirmation firefly luciferase (FLuc) inhibition counterscreen; Potency, µM (titrated, usually from 57.6 µM), most hits filed as inhibitors; shares compounds with hNpr1 antagonist; purified FLuc enzyme, luminescence, Km substrate; 1,400 tested, 0.7% active; note: series mostly up to about 58 µM
GloSensor cGMP – Natriuretic polypeptide receptor (hNpr1) antagonism - Counterscreen GloSensor control cell line; shares compounds with hNpr1 antagonist; AID 1347051, 2019; HEK293 GloSensor cGMP, SNP-stimulated, luminescence; 1,400 tested, 69% active; Potency, µM (titrated, usually from 57.6 µM), usual class: inhibitors; calls by dose curve; note: nearly all actives have a fitted effect of over 70% in size
Each line names hits and unclear results; the compound was inactive in the other large screens (follow-up assays come after a bar, where shown). Unless noted, calls come from the whole dose curve; as a rule, active = well fitted curve in the direction sought with a large enough effect; inconclusive = small, poorly fitted or top-dose-only effect, or another doubt; inactive = no such curve, though single readings can be large; an effect the other way counts as inactive or inconclusive.

CC(=O)N1CCCn2nc(C)c(-c3ccccc3OCc3ccccc3)c21	3T3 cytotox inconclusive, HEK cytotox inconclusive
Cc1cc(NC(=O)Cc2c[nH]c3ncc(-c4ccccc4C)cc23)n(C)n1	hNpr1 antagonist 16µM, 3T3 cytotox inconclusive, HEK cytotox inconclusive | NPR1 antag cnf 31µM | Npr2 selectivity 28µM | FLuc inh counter inactive | GloSensor cGMP 28µM
COc1cccc(C(=O)N2CCC(n3cc(-c4nc(C)no4)nn3)C2)c1 (centres undefined)	none
Cc1nc(N2CCC(NC(=O)Cc3ccccc3Cl)CC2)cc(C(F)(F)F)n1	hNpr1 antagonist 10µM, 3T3 cytotox inconclusive, HEK cytotox inconclusive | NPR1 antag cnf 19µM | Npr2 selectivity 17µM | FLuc inh counter inactive | GloSensor cGMP 11µM
O=C(c1ccccc1)N1CCc2sc(C(=O)N3CCN(c4ccc(F)cc4)CC3)cc2C1	hNpr1 antagonist 7.1µM, 3T3 cytotox inconclusive, HEK cytotox inconclusive | NPR1 antag cnf 9.7µM | Npr2 selectivity 11µM | FLuc inh counter inactive | GloSensor cGMP 6.9µM
CC(=O)N(C1CC1)C1CCOC2(CCN(C(=O)Cc3c(C)noc3C)CC2)C1 (centres undefined)	none
CC(=O)Nc1ccccc1-c1c(C)nn2c1N(C(=O)c1ccc(Oc3ccccc3)cc1)CCC2	hNpr1 antagonist 11µM, GPT2 inh inconclusive, 3T3 cytotox inconclusive, HEK cytotox inconclusive | NPR1 antag cnf 19µM | Npr2 selectivity 17µM | FLuc inh counter inactive | GloSensor cGMP 17µM
CCn1ccnc1CN1CCCC(CNC(=O)c2ccc(-c3ccccc3)cc2)C1 (centres undefined)	3T3 cytotox inconclusive, HEK cytotox inconclusive
c1ccc(CN2CC[C@H](c3nnc(-c4ccco4)o3)C2)nc1	FLuc inh inconclusive
Cc1cc(CNC(=O)c2cc(C(C)C)nn2C)c2[nH]c(C)c(C)c2c1	hNpr1 antagonist 7.1µM, 3T3 cytotox inconclusive, HEK cytotox 40µM | NPR1 antag cnf 6.9µM | Npr2 selectivity 6.9µM | FLuc inh counter inactive | GloSensor cGMP 4.8µM
CC1=C[C@@H](CNS(=O)(=O)c2cccc(C#N)c2)[C@H](C(C)C)C[C@H]1CC(=O)NCc1cccnc1	GPT2 inh inconclusive
CCNC[C@H]1O[C@H](Cc2cc(-c3ccc(F)cc3)on2)CC[C@@H]1O	FLuc inh inconclusive, hNpr1 antagonist inconclusive, 3T3 cytotox inconclusive, HEK cytotox inconclusive | NPR1 antag cnf inconclusive | Npr2 selectivity inactive | FLuc inh counter inactive | GloSensor cGMP inconclusive
CC(C)c1noc(-c2cn(C3CCN(C(=O)c4ccc(F)cc4Cl)C3)nn2)n1 (centres undefined)	hNpr1 antagonist inconclusive, 3T3 cytotox inconclusive, HEK cytotox inconclusive | NPR1 antag cnf 15µM | Npr2 selectivity 15µM | FLuc inh counter inactive | GloSensor cGMP 14µM
NS(=O)(=O)c1ccc(CCNC(=O)c2cc(-c3ccc[nH]3)n[nH]2)cc1	none
COCC(=O)N[C@H]1C[C@@H](Cc2cc(CN(C)Cc3ccccc3)on2)C1(C)C	GPT2 inh inconclusive, 3T3 cytotox inconclusive, HEK cytotox inconclusive
CN(Cc1ccc(-n2cccn2)cc1)CC1CCN(CCc2ccc(F)cc2)CC1	3T3 cytotox inconclusive, HEK cytotox inconclusive
O=C(Cc1ccccc1Cl)NC1CCN(c2cc(C(F)(F)F)ncn2)CC1	hNpr1 antagonist 11µM, HEK cytotox inconclusive | NPR1 antag cnf 19µM | Npr2 selectivity 15µM | FLuc inh counter inactive | GloSensor cGMP 15µM
COc1ccc(C2=NOC3(CCN([S+](=O)([O-])c4cccc(OC)c4)C3)C2)cc1 (centres undefined)	hNpr1 antagonist 13µM, 3T3 cytotox inconclusive, HEK cytotox 28µM | NPR1 antag cnf 24µM | Npr2 selectivity 27µM | FLuc inh counter inactive | GloSensor cGMP 24µM
Cc1cc(C(=O)N[C@@H]2CCC[C@@H](C(=O)N(C)Cc3cccnc3)CC(=O)N(C)C2)c(C(F)(F)F)o1	none
Fc1ccc(CN2CCOC[C@H]2c2ncc(-c3ccc(F)cc3)[nH]2)cc1	hNpr1 antagonist inconclusive, 3T3 cytotox inconclusive, HEK cytotox inconclusive | NPR1 antag cnf inconclusive | Npr2 selectivity inconclusive | FLuc inh counter inactive | GloSensor cGMP inconclusive
O=C(c1cccc(F)c1)N1CCN(c2cc(-c3ccc(Cl)cc3)[nH]n2)CC1	hNpr1 antagonist inconclusive, 3T3 cytotox inconclusive, HEK cytotox inconclusive | NPR1 antag cnf 24µM | Npr2 selectivity inconclusive | FLuc inh counter inactive | GloSensor cGMP inconclusive
COc1ccc(-c2nc(C3CC(=O)N(Cc4ccccc4OC)C3)no2)c(C)c1 (centres undefined)	GPT2 inh inconclusive, 3T3 cytotox inconclusive, HEK cytotox inconclusive
CNC(=O)c1cccc(-c2cnc3[nH]cc(CC(=O)N(C)c4ccccc4)c3c2)c1	hNpr1 antagonist 28µM, 3T3 cytotox 20µM, HEK cytotox 45µM | NPR1 antag cnf 35µM | Npr2 selectivity 35µM | FLuc inh counter inactive | GloSensor cGMP 40µM
Cc1nn2c(c1-c1ccccc1OCc1ccccc1)N(C(=O)CCc1cccnc1)CCC2	hNpr1 antagonist inconclusive, 3T3 cytotox inconclusive, HEK cytotox inconclusive | NPR1 antag cnf inconclusive | Npr2 selectivity inconclusive | FLuc inh counter inactive | GloSensor cGMP inactive
COCCNC(=O)N1CCN(Cc2ccco2)CC(C(=O)O)C1 (centres undefined)	none
